# GLA inh pH 4.5: inhibitors of human alpha-galactosidase A at pH 4.5; purified enzyme, 4-MU-alpha-Gal fluorescence, pH 4.5; P06280; activity change, negative = inhibition, % at 105 µM; 230,000 tested, under 10 active;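 further: 0% = full activity with enzyme and -100% = basal without enzyme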
# Target sequence (P06280 whole entry, looked up): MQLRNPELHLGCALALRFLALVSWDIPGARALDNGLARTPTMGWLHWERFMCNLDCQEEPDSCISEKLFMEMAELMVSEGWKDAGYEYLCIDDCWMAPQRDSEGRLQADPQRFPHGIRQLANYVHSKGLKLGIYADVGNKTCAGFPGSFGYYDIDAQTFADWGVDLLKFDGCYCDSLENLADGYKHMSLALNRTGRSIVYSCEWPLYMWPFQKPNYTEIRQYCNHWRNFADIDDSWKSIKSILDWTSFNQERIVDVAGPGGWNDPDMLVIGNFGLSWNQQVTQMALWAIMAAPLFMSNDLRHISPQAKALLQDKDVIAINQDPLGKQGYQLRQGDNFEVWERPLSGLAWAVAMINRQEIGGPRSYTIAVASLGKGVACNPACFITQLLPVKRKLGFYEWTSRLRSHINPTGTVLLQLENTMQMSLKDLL
# GAA inh: blocks human lysosomal alpha-glucosidase. Potency, µM (highest dose often 76.9 µM), without a hit: at the highest dose activity change, negative = inhibition, usual class: inhibitors. 0.005% of 200,000 active. purified human GAA, 4-MU-alpha-glucoside fluorescence;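 further: potency means the concentration at half of the fitted maximal effect; plate controls were uninhibited enzyme wells for no effect and no-enzyme background for full effect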
#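 qHTS format, compound range up to 77 uM. Human lysosomal enzyme at 4 nM, 400 uM 4-MU glucoside substrate, pH 5.0, 20 min room temperature; fluorescence after alkaline stop gives activity normalized to controls.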
# GAA spleen mod: inhibits or activates alpha-glucosidase in human spleen homogenate; P10253; human spleen homogenate, 4-MU-alpha-glucoside fluorescence; Potency, µM (doses to about 79.9 µM), inactives show at the highest dose activity change, negative = inhibition, actives largely listed as inhibitors; 0.006% of 240,000 active; AID 2112;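 further: potency means the concentration at half of the fitted maximal effect; 0% = enzyme with vehicle and -100% = no enzyme basal signal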
#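 Human spleen homogenate (1 ug) with 4-methylumbelliferyl-alpha-D-glucopyranoside (1 mM final) in 50 mM citrate/phosphate pH 5.0, 0.01% Tween-20; 40 min at 37 C. Stopped at pH 10; 4-MU fluorescence Ex 365/Em 440 nm; AC50 by Hill fit.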
# N370S GC: inhibitors or activators of N370S glucocerebrosidase for Gaucher disease. AID 2101. N370S GC spleen homogenate, 4MU-glucoside fluorescence. P04062. Potency, µM (highest dose often 59.4 µM), without a hit: at the top dose activity change, negative = inhibition, usual class: inhibitors. 0.092% of 330,000 active;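 further: potency means the concentration at half of the fitted maximal effect; 0% = full enzyme activity and -100% = no enzyme basal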
# GAA glycogen mod: inhibitors or activators of human alpha-glucosidase glycogen cleavage; P10253; recombinant GAA, glycogen substrate, Amplex Red glucose oxidase fluorescence; Potency, µM (titrated, usually from 76.4 µM), without a hit: at the top dose activity change, negative = inhibition, hits mostly inhibitors; 0.38% of 300,000 active; AID 2100;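 further: potency means the concentration at half of the fitted maximal effect; 0% = full enzyme reaction and -100% = no-enzyme basal signal; the screen sought inhibitors and activators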
#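 Recombinant human alpha-glucosidase (4 nM final) hydrolysed bovine liver glycogen (30 ug) for 40 min at 37 C in pH 5.0 citrate/phosphate with 0.01% Tween-20. Released glucose detected by glucose oxidase/Amplex Red, Ex 573/Em 610 nm. Compounds up to 77 uM; AC50 from Hill fits.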
# aGal spleen mod: inhibitors or activators of human alpha-galactosidase in spleen homogenate; P06280; human spleen homogenate, 4MU-alpha-Gal fluorescence, 40 min; Potency, µM (top dose mostly 80 µM), inactives show top-dose activity change, negative = inhibition, actives largely listed as inhibitors; 0.008% of 240,000 active; AID 2107;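 further: potency means the concentration at half of the fitted maximal effect; 0% = enzyme with vehicle and -100% = no enzyme basal signal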
#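 Fluorogenic readout (Ex 365/Em 440 nm) of 4-methylumbelliferone released from 1 mM 4-MU-alpha-galactoside by spleen homogenate, 40 min at 37C, pH 5.0. Data normalized to no-enzyme and enzyme controls; Hill-equation AC50 from compound titrations.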
# Starred values were filed as active, the others as inactive; ? = inconclusive; . = not tested or not shown; [ ] = another dose, or the depositor's remark. Compounds with a hit are over-represented: about 0.43% of the library has one in this group of screens. The call rests on the fitted dose curve; in most records, active means well fitted curve in the direction sought with a large enough effect; inconclusive means small, poorly fitted or top-dose-only effect, or another doubt; inactive means no such curve, though single readings can be large; an effect the other way counts as inactive or inconclusive.
SMILES,GLA inh pH 4.5,GAA inh,GAA spleen mod,N370S GC,GAA glycogen mod,aGal spleen mod
COc1ccc(OC)c(NC(=O)Nc2ccccc2C)c1,-0.2,?,3.4%,2.1%,2.2%,3.7%
O=C(c1ccc2ncsc2c1)N1CCN(c2ccccc2Cl)CC1,?,4.7%,4.0%,-11.0%,-8.9%,3.4%
COc1ccc(N2CCN(Cc3nc(N)nc(Nc4ccccc4OC)n3)CC2)cc1,-6.6,-5.1%,11.4%,-8.5%,39.8µM*,3.8%
Cc1cc(-c2ccccc2)nc2[nH]n(-c3ccccc3)c(=O)c12,4.2,-0.3%,-2.0%,-3.7%,35.5µM*,0.5%
N#Cc1c(NC(NC(=O)c2ccco2)C(=O)c2ccccc2)sc2c1CCCC2 (centres undefined),-10.5,-7.5%,-1.3%,?,22.4µM*,0.1%
O=C(Cn1cc(SCc2cccc(F)c2)c2ccccc21)N1CCCC1,.,.,.,.,8.3%[76.3 µM],.
CCN(CC)CCNC(=O)CCCCn1c(=S)[nH]c2c([nH]c3ccc(OC)cc32)c1=O,-15.9,-9.9%,6.2%,-1.5%,25.1µM*,7.7%
Cc1cc(SCC(=O)c2ccc(O)c(O)c2)nc2ccccc12,5.3,-1.6%,5.5%,-13.4%,4.43µM*,5.1%
COc1ccc2c(c1)O[C@@H](c1ccc3c(c1)OCO3)[C@H](OC(=O)Nc1ccc(OC(F)F)cc1)C2=O,-2.5,.,-9.5%,4.1%,.,-4.2%
Cc1cc(=O)[nH]c2ccc(S(=O)(=O)Nc3ccc(O)cc3)cc12,.,.,.,?,7.08µM*,.
CN1CCN(C2Cc3ccccc3Sc3ccc(S)cc32)CC1 (centres undefined),-12.7,.,-6.5%,12.6µM*,.,-6.5%
Nc1ccc2nc(-c3cc(Cl)c(N)c(Cl)c3)[nH]c2c1,-0.4,3.7%,-0.7%,1.4%,12.5µM*,-3.0%
C[C@H](Cc1ccc(O)c(O)c1)[C@@H](C)Cc1ccc(O)c(O)c1,-2.0,.,-11.7%,-2.4%,.,11.2µM*
O=C(Nc1ccc(OCC(=O)N2CCN(S(=O)(=O)c3ccccc3)CC2)cc1)c1ccco1,-3.6,28.2µM*,?,.,-24.1%,-8.6%
CS(C)(=O)=O,-1.4,.,-9.9%,-6.4%,.,19.2%
CC(=O)c1ccc(NC(=O)COc2ccccc2-c2nc(C)no2)cc1,.,.,.,.,7.08µM*,.
c1ccc(CN(CCN(Cc2ccccn2)Cc2ccccn2)Cc2ccccn2)nc1,.,.,-6.6%,-0.3%,.,0.1%
C=CCn1c(-c2cc(-c3ccccc3)sc2N)n[nH]c1=S,-2.7,-1.3%,1.3%,2.3%,22.4µM*,8.6%
O=C(CN1CCN(c2ccc(O)cc2)CC1)Nc1cc([N+](=O)[O-])ccc1Cl,-1.9,2.2%,2.8%,-3.5%,11.2µM*,10.5%
Cc1ccc2sc(NNC(=O)C3=COCCO3)nc2c1C,-4.9,-2.8%,9.8%,-11.3%,6.26µM*,5.9%
CC(=O)c1ccc(C2CC34CNS(=O)(=O)C3CC2O4)cc1 (centres undefined),.,.,1.2%,0.2%,.,11.4%
Cc1c(NC(=O)/C(C#N)=C/c2ccc(-c3cccc(Cl)c3)o2)c(=O)n(-c2ccccc2)n1C,-9.4,?,-7.2%,-10.9%,-8.2%,-9.5%
Cc1nc(N)sc1-c1csc(N(C)c2ccc(O)cc2)n1,-18.4,0.8%,-1.3%,-26.4%,25.1µM*,0.0%
CCNc1ccc(S(=O)(=O)N(C)C)cc1NCC(=O)Nc1ccc(F)c(Cl)c1,-22.8,-10.7%,0.7%,7.94µM*,10.3%,2.0%
Cc1cc2c(nc1C)CCCCN2C[C@H](C)O/N=C1/[C@H]2O[C@@H]2[C@@H](O)[C@H]2[C@H]1CCn1c(=O)n(-c3ccccc3)c(=O)n12,.,.,-4.1%[17.4 µM],2.1%[12.8 µM],.,2.8%[17.5 µM]
SMILES,GLA inh pH 4.5,GAA inh,GAA spleen mod,N370S GC,GAA glycogen mod,aGal spleen mod
Oc1ccc(/C=N/N2CCN(C3c4ccccc4-c4ccccc43)CC2)cc1,-25.3,-2.6%[15.4 µM],3.5%,11.8%,-20.6%,5.9%
COc1ccc(-c2nc(-c3ccccc3)c(-c3cc([N+](=O)[O-])ccc3C)[nH]2)cc1O,?,1.4%,-4.3%,-22.7%,-24.7%,3.9%
O=C1CCc2cc(S(=O)(=O)N3CCN(c4cccc(C(F)(F)F)c4)CC3)ccc2N1,-22.1,-4.2%,-2.7%,3.7%,-5.4%,3.6%
Fc1ccc(CNc2ccc(N3CCN(Cc4ccccc4)CC3)cc2)cc1,.,.,.,-2.6%,8.91µM*,.
O=C(CSc1nncs1)NCCCc1ccccc1,-5.3,?,3.4%,2.0%,10µM*,-3.3%
CS(=O)(=O)NNC(=O)c1cc2cc3ccccc3nc2s1,-2.3,-6.4%,5.4%,7.4%,15.7µM*,5.4%
O=C(Nc1cccc(F)c1)N1CCCCCC1,.,.,.,1.0%,.,.
COc1ccc(N/C=C2/Sc3ccccc3NC2=O)cc1,0.8,-3.4%,1.8%,5.3%,19.8µM*,-4.4%
O=C(NCc1ccco1)/C(=C\c1ccco1)NC(=O)c1ccco1,-3.6,.,0.0%,20.6%,-7.1%,-0.8%
O=C(/C=C/c1ccc(O)c(O)c1)OC1C(O)CC(OC(=O)/C=C/c2ccc(O)c(O)c2)(C(=O)O)CC1O (centres undefined),-13.5,-9.8%,-2.0%,-20.9%,1.76µM*,-12.3%
CCNc1ccc(S(=O)(=O)N(C)C)cc1NCC(=O)Nc1ccc(Br)cc1F,0.2,0.0%,-4.6%,8.9%,?,3.6%
COCCNC(=O)NC1(C(F)(F)F)Oc2ccc(Cl)cc2O1 (centres undefined),5.2,-9.5%,-1.6%,16.1%,-18.7%,-1.9%
O=C(Cn1c(=O)n(Cc2ccccc2)c(=O)c2sc3ccccc3c21)Nc1ccccc1,.,.,.,.,7.94µM*,.
Nc1cnc(Nc2ccc(Br)cc2)nc1N,-11.4,-2.4%,-3.3%,?,7.03µM*,-4.6%
COc1ccc(NCN2C(=O)C3C4C=CC(C4)C3C2=O)cc1 (centres undefined),-2.7,-1.9%,-3.8%,1.9%,28µM*,2.0%
Cc1cc(SCC(=O)N/N=C/c2ccc(O)c(O)c2)c(C)cc1Br,-0.4,-4.2%,-1.4%,-8.3%,17.8µM*,-10.9%
COc1ccc2nc(C)cc(SCC(=O)N/N=C/c3cccc4ccccc34)c2c1,-3.2,?,-4.2%,-4.5%,4.1%,12.1%
COCCCNC(=S)Nc1ccc(C)cc1,-10.1,.,4.6%,2.6%,-0.4%,10.3%
COc1cc(/C=N/Nc2ccccn2)cc(OC)c1O,-12.0,-5.9%,-9.2%,19.0%,17.8µM*,-7.5%
COc1cc2oc(-c3ccc(O)cc3)cc(=O)c2c(OC)c1O,-13.3,3.7%[15.4 µM],-5.0%,?,-6.9%,-12.4%
CSCC[C@H](NC(=O)[C@H](CC(C)C)NC(=O)CNC(=O)[C@H](Cc1ccccc1)N(C)C(=O)[C@H](Cc1ccccc1)NC(=O)[C@H](CC(=O)O)NC(=O)[C@@H](N)CC(=O)O)C(N)=O,.,.,-0.6%,-1.1%,.,-5.9%

# Compound activity deposited in PubChem by National Center for Advancing Translational Sciences (NCATS).
